# Source: PubChem BioAssay AID1220 (Sanford-Burnham Center for Chemical Genomics, 2008)
# About 1,300 (0.68%) of roughly 190,000 compounds were called active. Many of the other results were omitted from the sample, so actives are more common in it than they were. Unmarked numbers belong to inactive results. Cut-off read from the data, not from the text of the source: active = inhibition above about 50%; inactive = the rest.
# Molecular target: Mannose-6-phosphate isomerase (Homo sapiens) (UniProt P34949)
# Test: MPI inhibition at elevated mannose 6-phosphate – biochemical, fluorescence intensity, high mannose 6-phosphate, primary screen (AID 1220)
# Conditions: recombinant PMI enzyme, coupled fluorescence intensity; at 20 µM; stronger effect = higher value
# Chain of Mannose-6-phosphate isomerase (Homo sapiens) (P34949 whole entry, looked up): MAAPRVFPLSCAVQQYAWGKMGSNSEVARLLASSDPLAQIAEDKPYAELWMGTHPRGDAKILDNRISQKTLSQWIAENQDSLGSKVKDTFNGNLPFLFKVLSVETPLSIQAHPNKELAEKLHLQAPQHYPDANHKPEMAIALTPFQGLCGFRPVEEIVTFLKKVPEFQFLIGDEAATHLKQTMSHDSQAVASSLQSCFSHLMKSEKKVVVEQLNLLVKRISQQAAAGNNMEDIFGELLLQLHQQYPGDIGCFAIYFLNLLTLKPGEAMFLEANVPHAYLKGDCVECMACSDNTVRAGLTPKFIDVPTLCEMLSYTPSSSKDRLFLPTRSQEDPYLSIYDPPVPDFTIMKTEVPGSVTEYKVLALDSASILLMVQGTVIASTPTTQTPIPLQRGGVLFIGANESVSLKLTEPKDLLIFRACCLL
row,Compound,inhibition
1,CC(C)NC1=C(Cl)C(=O)c2ccccc2C1=O,-32%
2,COc1ccccc1NC(=O)Nc1cc(NC(=O)Nc2ccccc2OC)c(C)nc1C,-9.6%
3,O=C1CN(C(=O)c2cc(Br)c(Br)s2)c2ccccc2N1,61.5% (active)
4,COc1ccccc1-n1c(=O)c(C#N)c(-c2ccc([N+](=O)[O-])cc2)c2cc(C(=O)c3cc(F)ccc3O)cnc21,14.2%
5,COc1ccc(Cn2c(SCc3ccc(C)cc3)nc3cc(OC)c(OC)cc3c2=N)cc1Cl,1.9%
6,COc1ccc(S(=O)(=O)N2CCOC2CNC(=O)C(=O)NCCc2ccc(OC)c(OC)c2)cc1 (stereo not given),-0.2%
7,CC/C(=N\Nc1ccccc1[N+](=O)[O-])c1ccc(O)cc1,-0.4%
8,CCCCCCCSc1nnc(-c2ccccc2N)c(=O)[nH]1,13.6%
9,Cc1ccc(C)c(CN2CCNC2=O)c1,-0.9%
10,Nc1ccc2c3c(cccc13)CC2,64.4% (active)
11,CCOC(=O)C1=C(C)NC(=O)NC1c1ccc(N(CC)CC)cc1 (stereo not given),25.8%
12,Cc1cccc(-c2nnc(SCC#N)n2Cc2ccccc2)c1,-0.8%
13,O=C(CCN1C(=O)C2C3C=CC(C4CC34)C2C1=O)Oc1ccccc1 (stereo not given),-3.5%
14,CCOc1cc(N2CCOCC2)c(OCC)cc1NC(=O)CSc1cccc[n+]1[O-],16.7%
15,CC(=O)Nc1ccc(NC(=O)c2cccc3c2-c2ccccc2C3=O)cc1,-2.8%
16,c1ccc2c(c1)ccc1ncccc12,-5.5%
17,CC(C)OCCCNC(=O)c1ccc(N(C)S(C)(=O)=O)cc1,6.8%
18,CCCC[n+]1ccn(C2=C([O-])c3ccccc3C(=O)/C2=N\S(=O)(=O)c2ccccc2)c1,46.3%
19,Cc1ccc(-c2cc(C(=O)O)c3cc(Br)ccc3n2)o1,-44.6%
20,C[C@@H]1NC(=O)[C@H](CCCN=C(N)N)NC(=O)c2cc([N+](=O)[O-])cc(I)c2OCC[C@@H](C(N)=O)NC1=O,-20.7%

row,Compound,inhibition
1,CCN1C(=C(C#N)C#N)C=Cc2cc(C)ccc21,5.3%
2,O=C1Nc2ccccc2Oc2cc([N+](=O)[O-])cc(Oc3ccccc3)c21,-3.2%
3,CCOc1ccc(NC(=O)CSc2n[nH]c(=O)n2-c2ccccc2)cc1,6.5%
4,O=C1CCCC2=C1C(c1ccc(O)c(O)c1)c1c(ccc3ncccc13)N2 (stereo not given),52.9% (active)
5,COc1cc(C2C(C(C)=O)=C(O)C(=O)N2CCc2c[nH]c3ccccc23)ccc1O (stereo not given),21.6%
6,Cc1ccc(NCCC(=O)c2cccc([N+](=O)[O-])c2)cc1,39.2%
7,O=C1CCC2=C(CCCC2=O)N1,0.9%
8,CS(=O)(=O)N(CC(=O)N1CCOCC1)c1ccc2c(c1)OCO2,1.8%
9,Cc1cc(C2=NNC(=NCCc3ccccc3)SC2)c(C)n1CC1CCCO1 (stereo not given),-32.7%
10,Clc1ccc(OCCSc2ncccn2)cc1,11.9%
11,CC(C)CN1C(=O)c2ccc(NC(=O)c3ccco3)cc2C1=O,6.2%
12,N#CC1(c2nc3ccccc3[nH]2)CC1c1ccc2c(c1)OCO2 (stereo not given),0.1%
13,Cc1nnc(N/N=C/c2ccco2)n1N,56.6% (active)
14,CCCCn1c(NC(=O)c2ccccc2)nc2ccccc21,-3.6%
15,O=C1NC(Cc2ccccc2)C(=O)N1Cc1cc([N+](=O)[O-])cc2c1OCOC2 (stereo not given),-4.9%
16,Brc1ccc(-c2ccc(/C=N/Nc3nc(N4CCOCC4)nc(N4CCOCC4)n3)o2)cc1,5.4%
17,CCN(CC)c1cccc(OCC(=O)N(C)CCC#N)c1,53.3% (active)
18,COC(=O)c1c(C)nsc1NC(=O)Oc1ccccc1,50.4% (active)
19,CC1CCC/C(=C\Nc2ccc(O)cc2)C1=O (stereo not given),57.1% (active)
20,CCN(CC)c1ccc(N=Cc2ccc(N(CC)CC)cc2O)cc1,19.5%

row,Compound,inhibition
1,Cc1ccc(OCC(=O)c2cc(C)n(C)c2C)c([N+](=O)[O-])n1,42.3%
2,COCCNc1c(-c2ccc(OC)cc2)nc2ccc(Cl)cn12,-8.6%
3,Cc1ccc(Cc2cnc(NC(=O)/C(C#N)=C/c3ccc(-c4ccccc4[N+](=O)[O-])o3)s2)cc1,30.3%
4,CCN(CC)S(=O)(=O)c1cccc(NC(=O)COC(=O)c2n[nH]c(=O)c3ccccc23)c1,53.3% (active)
5,Cc1cc([N+](=O)[O-])ccc1NC(=O)C[n+]1ccc(N(C)C)cc1,-1.5%
6,O=C(CSc1n[nH]c(-c2cccs2)n1)NCc1cccs1,0.2%
7,C=CCOc1c(Cl)cc(CNc2ccc(C)c(Cl)c2)cc1OC,12.6%
8,CCOC(=O)N1CCN(C(=O)Nc2ccc3nc(C)c(C)nc3c2)CC1,48.9%
9,Cc1cc(N2CCCC2)nc2ccc(NC(=S)NCCCOC(C)C)cc12,-3.8%
10,O=C(COC(=O)/C=C/c1ccccc1[N+](=O)[O-])NCC(F)(F)F,-8.8%
11,CC(=O)c1cccc(NC(=O)/C(=C\c2cccnc2)NC(=O)c2ccco2)c1,-6.2%
12,CC(C)C(NC(=O)c1ccc(Br)cc1)C(=O)NC1=NCCS1 (stereo not given),-3%
13,COc1cc(/C=C(\C#N)c2nc3ccccc3[nH]2)cc(Br)c1OCc1ccccc1,-16.7%
14,COc1ccccc1NC1=C(NC(C)=O)C(=O)c2ccccc2C1=O,60.1% (active)
15,COc1ccc(-c2cc(CNC(=O)CN3CCN(C)CC3)on2)cc1,20.4%
16,Oc1ccc2ccccc2c1C=Nc1cc(C(F)(F)F)ccc1N1CCCC1,52.1% (active)
17,COc1cccc(NC(=O)CNC(=O)c2ccc(C)cc2)c1,0.9%
18,CN(C)c1cc[nH]c(=O)c1C#N,6.4%
19,O=C(NC1CCN(S(=O)(=O)c2ccccc2)CC1)C1CCCCC1,7.7%
20,Cc1ccc(C)c(NC(=O)c2nc(-c3ccccc3)n(-c3ccccc3)n2)c1,16.2%
